Experimental findings from PubChem BioAssay are described below.

Calls of active or inactive are those of the source.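 Rule for the calls: active = inhibition above the hit cutoff set in the earlier primary screen (cut at about 27% in these data); inactive = the rest.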

In this assay the target is Protein phosphatase methylesterase 1 (Homo sapiens) (UniProt Q9Y570). The assay can be described thus: human PME-1 methylesterase inhibition confirmation – biochemical, fluorescence polarization, FP-Rh probe, triplicate (AID 2171).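 Note: 0% = enzyme with DMSO and 100% = wells lacking PME-1.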 Conditions: recombinant PME-1, FP-Rh probe fluorescence polarization; at 5.9 µM; stronger effect = higher value. In general terms: In fluorescence polarisation assays a small probe gives low polarisation when free and higher when bound to something large.
Sequence of Protein phosphatase methylesterase 1 (Homo sapiens) (Q9Y570 whole entry, looked up): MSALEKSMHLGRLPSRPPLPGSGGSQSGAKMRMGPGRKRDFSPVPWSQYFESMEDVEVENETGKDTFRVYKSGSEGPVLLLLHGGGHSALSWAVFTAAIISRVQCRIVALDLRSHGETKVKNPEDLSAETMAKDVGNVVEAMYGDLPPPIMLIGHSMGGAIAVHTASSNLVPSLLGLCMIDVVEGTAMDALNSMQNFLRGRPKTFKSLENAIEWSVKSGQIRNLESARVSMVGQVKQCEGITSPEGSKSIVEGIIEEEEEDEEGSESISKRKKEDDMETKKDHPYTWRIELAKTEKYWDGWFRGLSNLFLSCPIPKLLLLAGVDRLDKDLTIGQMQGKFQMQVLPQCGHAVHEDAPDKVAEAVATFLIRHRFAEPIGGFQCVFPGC
A word on the inhibition: it is the relative decrease from the control value, in per cent. On to `CCOc1cc(CNc2ccc(O)cc2)ccc1OCc1ccc(Cl)cc1Cl`, for which the inhibition was 13.2% (inactive).

For `O=C(N/N=C/c1c[nH]c2ccccc12)c1cc(-c2ccc3ccccc3c2)n[nH]1`, the inhibition is 10.8% (inactive).

Regarding `O=[N+]([O-])c1cccc(N/N=C/c2cccc(O)c2O)c1`, the inhibition is 32.9% (active).

In the case of `COc1ccc(-c2cc(-c3cc(OC)ccc3O)[nH]n2)cc1`, the inhibition was 71% (active).

Turning to `COc1ccc(-c2cc(-c3c(O)c(OC)c4occc4c3OC)[nH]n2)cc1OC`, the inhibition was 12.9% (inactive).

`COc1cc2c(cc1NC(=O)Nc1ccccc1)oc1ccccc12`: the inhibition was -9.58% (inactive).

Turning to `COc1ccc(-c2c/c(=N\c3nc(-c4ccccc4)c(C)s3)c3ccccc3o2)cc1O`, the inhibition was 20.8% (inactive).

In the case of `N#CC1=C(N)C(C#N)(C#N)C(c2cccnc2)C2CN(C(=O)OCc3ccccc3)CC=C12` (stereo not given), the inhibition was 35.5% (active).

Consider `CSc1ccc(C2Nc3cccc4cccc(c34)N2)cc1`, for which the inhibition is 36.5% (active).

Consider `O=C(NNc1c2ccccc2nc2ccccc12)c1ccc(O)cc1O`, for which the inhibition is 65.2% (active).

`Cc1[nH]c2ccccc2c1/C=C/c1nc2ccccc2c(=O)n1CCO`: the inhibition was 68.3% (active).

As for `O=[N+]([O-])c1cc(S(=O)(=O)Nc2cccc(C(F)(F)F)c2)ccc1-n1nnc2ccccc21`, the inhibition was 18.7% (inactive).

For the compound `O=c1cc(-c2ccccc2Cl)oc2c(NS(=O)(=O)c3cc(Cl)cc(Cl)c3O)ccc(O)c12`, the inhibition is 47.1% (active).

Turning to `CC#CCN1c2ccccc2[C@]23C[C@@H](C(=O)OC)N(C(=O)c4cc(C)oc4C)C2=NC(C(=O)OC)=C(C(=O)OC)[C@H]13`, the inhibition was 29.6% (active).

Consider `COc1cc2c(c(OC)c1OC)-c1ccc(NC(=O)c3ccc(F)cc3)c(=O)cc1[C@@H](NC(C)=O)CC2`, for which the inhibition is 0.65% (inactive).

Consider `Cn1c(=O)c(Nc2ccc(O)cc2)c2c3c(cccc31)C(=O)c1ccccc1-2`, for which the inhibition was 36% (active).

Consider `N#Cc1c(N)nc2c3c(sc(=N)c2c1N)NC(=O)CC3c1ccccc1` (stereo not given), for which the inhibition was 29% (active).

As for `CCn1c(CSc2nnc(-c3ccncc3)n2C)nc2cc(C(=O)O)ccc21`, the inhibition is 51.5% (active).

In the case of `CCCCN(CCCC)CCNC(=O)c1cn(C)c2ccc(S(=O)(=O)N(C)C3CCCCC3)cc2c1=O`, the inhibition was 58.5% (active).

Turning to `Cc1ccc2[nH]c(C)c(/C=N/Nc3nc4ccccc4s3)c2c1`, the inhibition is 41.1% (active).

In the case of `O=C(O)c1cccc(-n2c(/C=C/c3ccc([N+](=O)[O-])cc3)nc3ccccc3c2=O)c1`, the inhibition was 24.3% (inactive).

In the case of `COC(=O)c1cccc(C#CC(NP(=O)(c2ccccc2)c2ccccc2)c2ccccc2)c1` (stereo not given), the inhibition was 35.1% (active).

Regarding `CCc1ccc(CNc2ccc(O)cc2)cc1`, the inhibition was 7.5% (inactive).

As to `Oc1ccc(Br)cc1-c1nc2cnccn2c1NC1CCCC1`, the inhibition was 21.4% (inactive).

`Cc1cc(Nc2ccc(O)cc2)ccc1N`: the inhibition is 17.6% (inactive).

As for `COc1cc2c(C#N)c(N3CCc4ccccc4C3)nc(N)c2c(N)n1`, the inhibition is 32.4% (active).

Regarding `Nc1c(C(=O)Nc2ccc(Br)cc2)sc2nc(-c3ccco3)ccc12`, the inhibition is 34.4% (active).

For `O=C(Nc1cccc(C(F)(F)F)c1)c1ccc2nc(-c3ccco3)c(-c3ccco3)nc2c1`, the inhibition is -3.36% (inactive).

For `O=c1nc(/C=C/c2cc([N+](=O)[O-])ccc2Cl)cc(C(F)(F)F)[nH]1`, the inhibition was 25.3% (inactive).

With `CC(C)N(C(=O)Nc1ccc2nsnc2c1)C(C)C`, the inhibition is 20.8% (inactive).

Take `Nc1c(C(=O)Nc2ccc(F)cc2)sc2nc(-c3ccco3)ccc12`: the inhibition was 49.6% (active).

Take `C=CCOc1c(OC)cc(/C=N/Nc2cccc(C(=O)O)c2)c(Br)c1Br`: the inhibition is 44.5% (active).

Take `O=C(N=Nc1c(O)n(Cc2ccccc2)c2ccccc12)c1cc2ccccc2cc1O`: the inhibition is 54.8% (active).

Take `O=C(CCCSc1ccccc1)Nc1nc(-c2ccco2)c(-c2ccco2)s1`: the inhibition is 6.79% (inactive).

For the compound `Oc1ccc(N=Cc2ccc(-c3cccs3)s2)cc1`, the inhibition is 23.3% (inactive).

As for `O=C(CNc1cccc2ccccc12)N/N=C/C(Br)=C/c1ccccc1`, the inhibition is -1.47% (inactive).

`C/C(=N\Nc1ccccc1C(=O)O)c1ccncc1`: the inhibition is 1.32% (inactive).

As to `COc1cc(N/N=C(\C)c2ccc(O)c(C)c2)nc(-c2ccccc2)n1`, the inhibition was 27.3% (active).

Turning to `Oc1ccc(/C=N/Nc2ccc(C(F)(F)F)cn2)c(O)c1`, the inhibition is 17.8% (inactive).

Take `Cc1ccc(C(=O)COC(=O)c2cccc(NC(=O)c3ccc([N+](=O)[O-])cc3[N+](=O)[O-])c2)cc1`: the inhibition is -3.98% (inactive).
